Reference: PubChem BioAssay (NCI)
Compounds without any hit were thinned out: in the full panel of roughly 79,000, 15% have a hit. Active and inactive are the calls of the source. Rule as the data show it: active = growth inhibition above about 70%; inactive = the rest.

Tests used:
[1] = NCI Yeast Anticancer Drug Screen. Data for the rad50 strain (AID 155);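 also: 0% = growth of vehicle-only cultures of the same strain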; conditions: S. cerevisiae rad50 strain growth inhibition; at 50.0 µM; active compounds read high
How it was run: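 A DNA repair-deficient yeast mutant serves as the test organism; compound-induced growth inhibition is calculated against vehicle-treated cells.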

[2] = NCI Yeast Anticancer Drug Screen. Data for the mec2-1 strain (AID 157); conditions: S. cerevisiae mec2-1 strain, at 50.0 µM, active compounds read high
How it was run: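 Readout is yeast growth inhibition, normalised to vehicle-treated controls, in the mec2-1 strain exposed to compound.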

[3] = NCI Yeast Anticancer Drug Screen. Data for the sgs1 mgt1 strain (AID 161);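 also: 0% = growth of cultures given vehicle only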; conditions: S. cerevisiae sgs1 mgt1 strain, at 50.0 µM, active compounds read high
How it was run: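 Yeast cells carrying a defined DNA-repair defect were exposed to test compounds. Growth inhibition was measured relative to vehicle-treated controls.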

[4] = NCI Yeast Anticancer Drug Screen. Data for the cln2 rad14 strain (AID 165);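 also: 0% = growth equal to vehicle treated cultures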; conditions: S. cerevisiae cln2 rad14 strain, at 50.0 µM, active compounds read high
How it was run: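 Relative to vehicle controls, growth inhibition of compound-treated cln2 rad14 yeast was recorded.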

[5] = NCI Yeast Anticancer Drug Screen. Data for the bub3 strain (AID 167); conditions: S. cerevisiae bub3 mutant strain, at 50.0 µM, active compounds read high
How it was run: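 Inhibition values come from growth of compound-treated mutant yeast normalised to vehicle-treated controls.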

[6] = NCI Yeast Anticancer Drug Screen. Data for the mlh1 rad18 strain (AID 175); conditions: S. cerevisiae mlh1 rad18 strain growth inhibition; at 50.0 µM; active compounds read high
How it was run: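 Test agents were incubated with a yeast strain of defined genotype (DNA damage repair defect). Inhibition of growth was derived by comparison with vehicle-exposed cultures.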

Measured: growth inhibition

Cc1onc(-c2c(Cl)cccc2Cl)c1C(=O)Nc1ccc(Cl)c(Cl)c1Cl
inactive: [1] -12.4% | [2] -14.7% | [3] -3.2% | [4] 12.1% | [5] 2.25% | [6] -8.25%

CC(C)(C)CC(C)(C)NS(=O)(=O)NC(C)(C)CC(C)(C)C
inactive: [1] 1.1% | [2] -31.1% | [3] -9.15% | [4] -57.3% | [5] 1.45% | [6] 0.7%

COC(=S)OC1CC(n2cnc3c(N)ncnc32)OC1CO[Si](C)(C)C(C)(C)C (stereo unspecified)
inactive: [1] -10.2% | [2] -8.25% | [3] 2.55% | [4] -1.2% | [5] 11.1% | [6] 4.9%

Cc1ccc(S(=O)(=O)c2ccccn2)cc1
inactive: [1] -37.2% | [2] -11.2% | [3] -9.35% | [4] -1.7% | [5] -13% | [6] -24.1%

C/C(=C/c1ccccc1)C(=O)O
inactive: [1] -3.8% | [2] -18.8% | [3] -22% | [4] -20.1% | [5] -20.8% | [6] -2.45%

N=c1nc(N)ss1
inactive: [1] 15.8% | [2] 5.85% | [3] 16.4% | [4] -31.6% | [5] 21.7% | [6] 44%

N#C/C(=C\c1ccccc1)C(=O)Nc1ccccc1
inactive: [1] 17.3% | [2] 3.5% | [3] -1.35% | [4] -4.15% | [5] -4.7% | [6] 22.6%

Cc1cc2c(cc1C)-c1c(N)nc(N)nc1CC2
inactive: [1] 2.2% | [2] 9.95% | [3] -8.6% | [4] -29.2% | [5] -15% | [6] 12.7%

COC(=O)Nc1cn2cc(C(=O)c3cccs3)ccc2n1
inactive: [1] -2.5% | [2] -21.5% | [3] -9.95% | [4] -10.5% | [5] -42% | [6] -53.2%

CC/C(=N/N(C)C)C(=O)O
inactive: [1] -29.4% | [2] -3.9% | [3] -5.3% | [4] -10.6% | [5] -17.1% | [6] -16.3%

O=C1/C(=C/c2ccc(O)cc2)CCc2ccc([N+](=O)[O-])cc21
inactive: [1] -10.3% | [2] -1.15% | [3] 9.45% | [4] 13.8% | [5] -0.8% | [6] -55.4%

CCOC(CCC#N)c1ccc(C)cc1 (stereo unspecified)
inactive: [1] 10.2% | [2] 5.65% | [3] 34.1% | [4] 25.2% | [5] 0.8% | [6] 22.3%

C#CCOCCCC(=O)O
inactive: [1] 6.95% | [2] -8.2% | [3] 0.6% | [4] 0.3% | [5] 16.2% | [6] 11.7%

OCC(CCl)(CCl)CCl
inactive: [1] 31% | [2] 18.1% | [3] 10.8% | [4] 7.45% | [5] 18.2% | [6] 41%

CCOC(=O)c1ccc(CSc2ccc(OC)cc2)cc1
active: [1] 86.9% | [2] 75.7% | [3] 86.4% | [4] 76.5% | [5] 80.5% | [6] 78.6%

CC(NCc1cc(O)c(CNC(C)c2ccccc2)cc1O)c1ccccc1 (stereo unspecified)
inactive: [1] 4.55% | [2] 0.4% | [3] 17.1% | [4] 25.2% | [5] 12.4% | [6] 1.95%

CCOC(=O)c1c[nH]c(=S)n(C)c1=O
inactive: [1] -6.6% | [2] -10.2% | [3] -6.65% | [4] -14.1% | [5] 0.4% | [6] 2.1%

Clc1ccc(Nc2nc3ccccc3nc2-c2cccs2)cc1Cl
inactive: [1] -13.4% | [2] 4.55% | [3] 1.2% | [4] -7.5% | [5] -3.05% | [6] -2.1%

COC(=O)C1(C)CCCC2(C)c3cc(OC)ccc3C(=O)C(Cl)C12 (stereo unspecified)
inactive: [1] 7.8% | [2] 0.15% | [3] 6.45% | [4] -13.8% | [5] 26.4% | [6] 5.7%

FC(F)(F)c1cc(C2SCc3nc4ccccc4n32)cc(C(F)(F)F)c1 (stereo unspecified)
inactive: [1] -5.25% | [2] -23% | [3] -7.9% | [4] 6.95% | [5] -4.35% | [6] -17.4%

NC1(c2ccccc2)C2CC3CC(C2)CC1C3 (stereo unspecified)
inactive: [1] 14.1% | [2] 1% | [3] -9.1% | [4] -48.8% | [5] 7.25% | [6] 3.7%

CCOC(=O)/C(=C\c1ccccc1)C(=O)O
inactive: [1] -6.75% | [2] -29.9% | [3] -6.25% | [4] 26% | [5] -21.9% | [6] -1.8%

COc1c2c(cc3c1C1(O)Cc4ccc5c(c4C[N+]1(C)CC3)OCO5)OCO2 (stereo unspecified)
inactive: [1] 10.8% | [2] 3.05% | [3] -5.3% | [4] -1.15% | [5] -4.25% | [6] -60.8%

N#CCCCCN1CCOCC1
inactive: [1] 10.3% | [2] -7.5% | [3] -21.7% | [4] 22.1% | [5] -8.9% | [6] 20.7%

CO[C@H]1C[C@H]2[C@@H]3CCC4=CC(=O)C=C[C@]4(C)[C@@]3(F)[C@@H](O)C[C@]2(C)[C@@]1(O)C(=O)COC(C)=O
inactive: [1] 6.55% | [2] -0.35% | [3] 22.8% | [4] 33.2% | [5] 1.05% | [6] -6.55%

C=CCC(O)c1ccc(OC)c(OC)c1 (stereo unspecified)
inactive: [1] 2.55% | [2] -3.3% | [3] -6.3% | [4] -19.1% | [5] 3.4% | [6] 0.55%

CN(C)CCNC(=O)c1ccc(Cl)c2cc3ccccc3nc12
inactive: [2] 66.3% | [3] 58% | [4] 50.7% | [5] 15.7%
active: [1] 83.3% | [6] 85.8%

COc1cc2c(c(Cl)c1O)C(=O)OC2
inactive: [1] -4.25% | [2] -7.8% | [3] 12.8% | [4] 3.55% | [5] -6.8% | [6] 17.4%

O=C(O)CCSC1=NCCN1
inactive: [1] -32.8% | [2] -44% | [3] -26.1% | [4] 16.6% | [5] -42.9% | [6] -10.6%

Nc1nc(N)c2cc(N3CCCC3c3ccc(Cl)cc3)ccc2n1 (stereo unspecified)
active: [1] 90.8% | [2] 92.5% | [3] 91.5% | [4] 90.5% | [5] 91.6% | [6] 91%

CC(C)[C@@H](C)[C@@]1(C)C[C@@H]1[C@@H](C)[C@H]1CC[C@@H]([C@@H]2CC=C3C[C@@H](O)CC[C@]3(C)C2=O)[C@]1(C)CCO
inactive: [1] 13.9% | [2] 9.65% | [3] 19.3% | [4] -17.9% | [5] -7.35% | [6] -3.35%

Cc1ccc2nnc(C)n2c1
inactive: [1] 10.7% | [2] 1.95% | [3] 1.85% | [4] 19.2% | [5] 24.9% | [6] -4.4%

O=C(Nc1ccc(F)cc1)Nc1cccc(C(=O)O)c1
inactive: [1] 20% | [2] 7.9% | [3] 6.4% | [4] 7.6% | [5] 22.4% | [6] 12.2%

OC1(C2(O)CCCCC2)CCCCC1
inactive: [1] -38.2% | [2] 13.4% | [3] 22.1% | [4] -32.5% | [5] -11.8% | [6] 3.75%

Cc1ccc(C(=O)CCN2CCOCC2)c(C)c1
inactive: [1] 40.1% | [2] 5.55% | [3] 26.6% | [4] -4.65% | [5] 29.1% | [6] 31%

Cc1cc(=O)[nH]c2nc(N)ccc12
inactive: [1] -9.5% | [2] -8.25% | [3] 11.7% | [4] -24.9% | [5] 7.8% | [6] -18.9%

CCC1CN2C(=N1)c1ccccc1-c1cc([N+](=O)[O-])ccc12 (stereo unspecified)
active: [1] 94% | [6] 94.2%
inactive: [2] 43% | [3] -20.2% | [4] 51.3% | [5] 54%

Fc1cc(Cl)c(F)cc1Cl
inactive: [1] -18% | [2] -17.8% | [3] -18.2% | [4] -27.3% | [5] -12.4% | [6] -27.4%

Nc1nc2c(nc(OCc3ccccc3)n2C2OC(CO)C(O)C2O)c(=O)[nH]1 (stereo unspecified)
inactive: [1] 23.5% | [2] 10.8% | [3] 2.65% | [4] 8.95% | [5] 0.5% | [6] 16.1%

COC(CNCCO)c1ccccc1 (stereo unspecified)
inactive: [1] 3.1% | [2] -17.6% | [3] -0.45% | [4] -89.2% | [5] -6.15% | [6] -5.45%

COc1ccc(F)cc1N
inactive: [1] 2% | [2] -17.8% | [3] 5.15% | [4] -7.35% | [5] 11.8% | [6] -18.7%
